Results filed as inconclusive are left out. Activity calls are given as the source filed them. The call rests on the fitted dose curve; in most records, active means well fitted curve in the direction sought with a large enough effect in the repeat runs; inconclusive means weak or mixed curves; inactive means no such curve, though single readings can be large; an effect the other way counts as inactive or inconclusive.
How the values were obtained:
[1] = Human pregnane X receptor (PXR) small molecule agonists, qHTS cell viability counter screen (AID 1346977); further: nearly all actives have a fitted effect of over 50% in size
In short: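 Tox21 qHTS format; PXR-Luc HepG2, 2,000/well, charcoal-stripped FBS 5%. Cpd exposure 24hr. Read: CellTiter-Fluor fluorescence, multiplexed with luciferase.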

[2] = Caspase-3/7 induction in HepG2 cells by small molecules, qHTS assay (AID 1346978); further: nearly all actives have a fitted effect of over 15% in size
In short: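 Wild-type HepG2 cells, 2,000/well, settled 5 hr at 37 C and 5% CO2, then compound-treated for 17 hr; caspase-3/7 activity read by luminescent Caspase-Glo 3/7 after 30 min at room temperature.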

[3] = Caspase-3/7 induction in CHO-K1 cells by small molecules, qHTS assay (AID 1346980); further: nearly all actives have a fitted effect of over 15% in size
In short: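 Wild-type CHO-K1 cells exposed to compounds for 17hr at 37 C, 5% CO2. Caspase-3/7 activity then measured by Caspase-Glo 3/7 luminescence after 30min at room temperature.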

[4] = molecular target: Nuclear receptor subfamily 1 group I member 2 (Homo sapiens) (UniProt O75469); assay: Human pregnane X receptor (PXR) small molecule agonists, qHTS assay (AID 1346982); further: nearly all actives have a fitted effect of over 35% in size; further: potency means the concentration at half of the fitted maximal effect
Sequence of Nuclear receptor subfamily 1 group I member 2 (Homo sapiens) (O75469 whole entry, looked up): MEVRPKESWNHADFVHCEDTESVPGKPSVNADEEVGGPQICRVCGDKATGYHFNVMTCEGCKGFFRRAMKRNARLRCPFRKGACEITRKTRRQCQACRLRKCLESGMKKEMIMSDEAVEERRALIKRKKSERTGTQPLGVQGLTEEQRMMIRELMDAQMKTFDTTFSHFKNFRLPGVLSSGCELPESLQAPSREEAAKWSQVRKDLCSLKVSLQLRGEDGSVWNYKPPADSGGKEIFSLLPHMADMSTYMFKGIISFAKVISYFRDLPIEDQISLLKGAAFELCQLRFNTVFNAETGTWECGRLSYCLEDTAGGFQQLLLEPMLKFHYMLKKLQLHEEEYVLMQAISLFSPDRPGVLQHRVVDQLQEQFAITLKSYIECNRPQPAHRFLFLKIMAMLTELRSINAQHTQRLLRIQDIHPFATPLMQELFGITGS
In short: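 Cells: HepG2 stably carrying PXR-Luc. Medium held 5% charcoal-stripped FBS. Compounds in DMSO added after 5 hr plating, incubated 24 hr, then luminescence quantified with ONE-Glo.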

[5] = molecular target: Nuclear receptor subfamily 1 group I member 2 (Rattus norvegicus) (UniProt Q9R1A7); assay: Rat pregnane X receptor (rPXR) activation by small molecules, qHTS assay (AID 1346983); conditions: rPXR luciferase reporter cells, One-Glo luminescence, 24 h; max activation: active compounds read high; further: nearly all actives have a fitted effect of over 20% in size; further: potency means the concentration at half of the fitted maximal effect
Sequence of Nuclear receptor subfamily 1 group I member 2 (Rattus norvegicus) (Q9R1A7 whole entry, looked up): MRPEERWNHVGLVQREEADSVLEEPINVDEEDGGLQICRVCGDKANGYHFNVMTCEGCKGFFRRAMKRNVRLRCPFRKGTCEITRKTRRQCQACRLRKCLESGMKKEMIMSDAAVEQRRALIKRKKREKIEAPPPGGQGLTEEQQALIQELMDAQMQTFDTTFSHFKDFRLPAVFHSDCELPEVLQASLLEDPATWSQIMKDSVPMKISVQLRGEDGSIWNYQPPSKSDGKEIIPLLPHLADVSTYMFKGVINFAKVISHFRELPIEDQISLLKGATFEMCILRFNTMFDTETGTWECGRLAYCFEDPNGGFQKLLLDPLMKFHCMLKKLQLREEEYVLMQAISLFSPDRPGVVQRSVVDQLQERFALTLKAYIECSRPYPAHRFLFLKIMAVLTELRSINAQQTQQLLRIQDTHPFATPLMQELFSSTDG
In short: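 Cell-based rPXR activation assay: rPXR cells, 2,000 per well, rested 5hr at 37 C, then exposed to compounds in DMSO for 24 hr at 37 C. Luciferase activity read by One-Glo luminescence after 30 min at room temperature.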

[6] = molecular target: Nuclear receptor subfamily 1 group I member 2 (Homo sapiens) (UniProt O75469); assay: CYP3A4 induction through human pregnane X receptor (PXR) by small molecules, qHTS assay (AID 1346984); further: nearly all actives have a fitted effect of over 40% in size
In short: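 Quantitative HTS in DPX-2 cells, i.e. HepG2 transfected with PXR response element and CYP3A4-promoter luciferase. Compounds in DMSO incubated 24hr at 37C; then P450-Glo CYP3A4 substrate, 3uM final, 3hr; One-Glo luminescence.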

[7] = molecular target: Nuclear receptor subfamily 1 group I member 2 (Homo sapiens) (UniProt O75469); assay: Human pregnane X receptor (PXR) activation by small molecules, qHTS assay (AID 1346985); further: nearly all actives have a fitted effect of over 40% in size; further: potency means the concentration at half of the fitted maximal effect
In short: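 DPX-2 cells (HepG2 co-transfected with a PXR response element and a CYP3A4-promoter luciferase construct) were seeded at 2,000 per well, rested 5 hr at 37C, then exposed to DMSO-dissolved compounds for 24 hr. Activation was read as luciferase luminescence.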

[8] = Caspase-3/7 induction in HepG2 cells by small molecules, qHTS cell viability counter screen (AID 1346981); further: series mostly up to about 92 µM; nearly all actives have a fitted effect of over 30% in size
In short: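 Cell viability is measured as a cytotoxicity counter screen alongside the Caspase-Glo 3/7 readout in identical wells. Wild-type HepG2 cells are treated with test compounds for 16 hr at 37 C before CellTiter-Fluor addition and a 1-hr incubation.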

[9] = Caspase-3/7 induction in CHO-K1 cells by small molecules, qHTS cell viability counter screen (AID 1346979); further: nearly all actives have a fitted effect of over 35% in size
In short: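 CellTiter-Fluor viability check, qHTS format: wild-type CHO-K1, 16hr compound treatment, 1hr reagent incubation, fluorescence read.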

[10] = molecular target: Cytochrome P450 2D6 (Homo sapiens) (UniProt P10635); assay: Cytochrome P450 Family 2 Subfamily D Member 6 (CYP2D6) small molecule antagonists: luciferase reporter qHTS assay (AID 1671196); further: nearly all actives have a fitted effect of over 50% in size; further: potency means the concentration at half of the fitted maximal effect
Sequence of Cytochrome P450 2D6 (Homo sapiens) (P10635 whole entry, looked up): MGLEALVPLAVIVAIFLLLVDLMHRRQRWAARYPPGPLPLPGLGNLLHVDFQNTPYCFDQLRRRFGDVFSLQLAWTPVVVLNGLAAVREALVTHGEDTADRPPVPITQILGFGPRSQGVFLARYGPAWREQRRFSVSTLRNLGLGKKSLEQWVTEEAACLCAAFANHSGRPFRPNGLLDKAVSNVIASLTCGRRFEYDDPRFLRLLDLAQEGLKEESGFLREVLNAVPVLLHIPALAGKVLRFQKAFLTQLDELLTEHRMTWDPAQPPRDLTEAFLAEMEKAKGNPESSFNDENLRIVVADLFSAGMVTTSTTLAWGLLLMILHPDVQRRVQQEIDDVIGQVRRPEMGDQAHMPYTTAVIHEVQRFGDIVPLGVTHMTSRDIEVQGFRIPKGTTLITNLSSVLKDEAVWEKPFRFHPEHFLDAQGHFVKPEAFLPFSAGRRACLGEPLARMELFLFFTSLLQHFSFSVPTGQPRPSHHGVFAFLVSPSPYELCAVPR
In short: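 Enzyme and proluciferin substrate were first combined with test chemical for 10 min at room temperature. Adding NADPH regeneration solution started a 1 h reaction, stopped with luciferin detection reagent and read by luminescence 20 min later.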
On the % scale 0 is the no-effect control and ±100 the full control effect.

CC(C)NNC(=O)c1ccncc1
inactive: Potency [1] | outcome [2] | outcome [3] | Potency [4] | max activation [5] -0.682% | Potency [6] | Potency [7]

O=C1NC(=O)C2CC=CCC12 (stereo not given)
inactive: Potency [1] | outcome [2] | outcome [3] | Potency [8]

CCOC(=O)COc1cc(-n2ncc(C(F)(F)F)c(C)c2=O)c(F)cc1Cl
active: Potency [10] 63.3 µM
inactive: Potency [1] | outcome [2] | Potency [9] | outcome [3]

C[N+]12CCC(CC1)C(OC(=O)C(O)(c1ccccc1)c1ccccc1)C2 (stereo not given)
inactive: Potency [1] | outcome [2] | outcome [3] | Potency [8] | Potency [4] | max activation [5] -2.26% | Potency [6] | Potency [7]

O=C(c1ccccc1O)c1ccccc1O
inactive: Potency [1] | outcome [2] | outcome [3] | Potency [8]
active: Potency [4] 60.5 µM | Potency [10] 24.9 µM

NC(N)=NCCN1CCCCCCC1
inactive: activity change, negative = cytotoxicity [1] -0.749% [at 0.349 µM] | caspase activation [2] -1.67% [at 0.349 µM] | activity change, negative = cytotoxicity [9] -1.24% [at 0.349 µM] | caspase-3/7 activation [3] -0.223% [at 0.349 µM] | max activation [5] -2.81%

c1ccc2sc(SN3CCOCC3)nc2c1
active: Potency [5] 28.2 µM | Potency [7] 10 µM
inactive: Potency [1] | outcome [2] | outcome [3] | Potency [8] | Potency [6]

Cc1ccnc(NS(=O)(=O)c2ccc(N)cc2)n1
inactive: Potency [1] | Potency [9] | outcome [3] | Potency [8] | Potency [4] | max activation [5] -0.793% | Potency [6] | Potency [7] | Potency [10]

Cc1ccc(-c2ccccc2C#N)cc1
inactive: Potency [1] | outcome [2] | outcome [3] | Potency [8] | Potency [4] | Potency [10]

CCCCN(CCC(=O)OCC)C(C)=O
inactive: Potency [1] | Potency [9] | outcome [3] | Potency [8] | Potency [4] | Potency [10]

CCCOC(=O)CC
inactive: Potency [1] | Potency [9] | outcome [3] | Potency [4] | Potency [10]

CCCc1ncc(C[n+]2ccccc2C)c(N)n1
inactive: Potency [1] | outcome [3] | max activation [5] -3.34% | Potency [10]

CC1=CC(=O)[C@H]2C[C@@H]1C2(C)C
inactive: Potency [1] | Potency [9] | outcome [3] | Potency [8] | Potency [4] | Potency [10]

NC(=O)NC1N=C([O][Al])NC1=O (stereo not given)
inactive: outcome [2] | Potency [9] | outcome [3] | Potency [8] | Potency [4]

Nc1ccn([C@@H]2O[C@H](CO)[C@@H](O)C2O)c(=O)n1 (stereo not given in full)
inactive: Potency [1] | outcome [3] | Potency [8] | Potency [4] | max activation [5] -0.294% | Potency [7] | Potency [10]

Reference: PubChem BioAssay (Tox21)
